The results in this text go back to the supplement of paper PMC12632987.

B1: uchl1_2_7524 (protein)
chain: KTVFVGALVTLEAEDKETGKVYRYRRNLIGTESAIEALAKEVKELVLNFKEAVGLPVKATVHIVASREEVLKKAVEEFEKMAKELAKEGIEVEITSELTK
B2: uchl1_2_7547 (protein)
chain: KTEFVGVLVTITSVNPETGETFVARRTLIGTASSIEAMAKEIKELALAFKADTKGDTTVDVEVVVSSKEVAEKAKKALEELKKELEAEGIKFNYKITVVE
B3: uchl1_2_7519 (protein)
chain: KTVIVGVLVDMRAYDPETGREYRARHTLIGTETAIEAMVEEIRERILAFRDDVGVPVEVDLHIVSSREEVARRLEALLKEMAAELAPEGVTVRISVTVTK
B4: uchl1_2_7549 (protein)
chain: EPQFVGVLVTVTSTNPETGKVYKSRRNFIGTADAIPALFKEVLEYVLTFKEANGGKTKVKLEIVVSTKEVAEKAKKEAEKLKKELAKEGIEAEVKITVVE
B5: uchl1_2_7529 (protein)
chain: KTQFVGALVTMTATDPKTGKTYRARRILIGTADGIPAMMEEIEELALEFQKQTGVPVTVNVTVHVSKEEVAEEVKKKLEELKKRLAEKGITFTYEVIVHK
B6: uchl1_2_7534 (protein)
chain: KTVFVGVKVTVTVTDPATGKTTTTTRTFIGTADSVDALADAVTDYILRVKADSKADVAAAVTVYSTDKAVVDRAVAALNARVPELAAAGVTVTVTGTVVK
B7: uchl1_2_7540 (protein)
chain: KSVFVGVLVTLRSYDEATGKEYVSRRTLIGTEDSIEALAEEVAELIRAFYEQTGVPVQADVTIVSSSREVAERLAEALRAREAELRAEGVDVTLTITVRV
B8: uchl1_2_7551 (protein)
chain: KSVFVGVLVTIRATDAATGETLVSRRTLIGTESSIKKLAEEVKELVLEFKARTGGPVEVDITVYSSKEEVAKKAKEEFEKLKKELAAEGVTANVNVILSK
B9: uchl1_2_7533 (protein)
chain: KTVFVGVRVTITSRNPETGEVRRAVRTFIFTESSLEALTEEIRELALAFKADHGGATTVRIEAVATREEVAERLRELLERLAEELAAEGIEVEIEVTVVK
B10: uchl1_2_7536 (protein)
chain: KTKFVGARVEIEAVDPETGKRYRSRRTLIGTASAIEAMAEEVRRLVLAFKEDVKAPVTVRVTVYASDEETAAKARAAFERMAAELAAEGITVEVEVVLVK
B11: uchl1_2_7550 (protein)
chain: EPRFVGVLVTVTSTNPETGEVFRSRRNFIGTADAVAAMMAEVEEYVLRFKEVNGGAVAVDLHVVVSTEEDAARARAEAAKLAARLAAEGITATVTVTVVE
B12: uchl1_2_7542 (protein)
chain: KPKFIGLKVTLTSYDEKTGKTYKATRTLIGTESGIEAMAKEVGELVRTFYDATGVPVKVDVTIVSSDEEVAKKLEEALRKMEEELKKEGVPVELNIKKEV
B13: uchl1_2_7553 (protein)
chain: KTKFVGVLVTIRAVNPETGKEYRSRRTLIGTADAIEALAEEVYELVLRFKEATGAPVEVDVRVYVSDEETAERAREAFKKLEERLKAEGVKARVEVTVVK
B14: uchl1_2_7545 (protein)
chain: KTKFVGVLVTLRSYDPETGREYVSRRTLIGTEEAVEAMAEEIAELIRRFHDRTGVPVDVDVTIYSSSKEVAEELKKKLEEEVKKLKAEGIDVTLTVTLKV
B15: uchl1_2_7521 (protein)
chain: KAEFVGVLVDMTSTDPETGKTYRYRRNYIGTASAIPAMMAEVERDVLNFQENVGLPVDVALHIVASTEAALEAARAEAKKMAARLAAKGAKVTITGEVAK
B16: uchl1_2_7552 (protein)
chain: KTQFVGVLVTITSTNPETGEVKTVRKTLIGTEEGIEAMAKEILEMALEFKEQTKGPVEVKVEVVVSTEETAKKMEEELKKLEEELKKEGIKVEVEVKVVK
B17: uchl1_2_7537 (protein)
chain: KTRFVGVKVDIEARNEETGEVFRARRTLIGTADSIPAMAEEVERLVLEFQRRTGVPVRVEVHVYASDEETARLAREEFEKMAERLRKEGIEVRVEVTVVE
B18: uchl1_2_7530 (protein)
chain: KAEFVGALLTLTARDAETGETFRSRRTLIGTADAIEALMAEIEELALRFQADVGVPVTADIHVVVSNEETAERVREALARMAERLAAEGITVNVTVTVVR
B19: uchl1_2_7538 (protein)
chain: KTRFVGVLVKITAKDEKTGKVYRARRTLIGTASGIPAMAEEVERLVLEFQERTGVPVRVEVHVYASDEETAELARREFERMAERLAEHGIEVTVTVTVVE
B20: uchl1_2_7532 (protein)
chain: ESVFVGVLVTITSRNEATGETKVARRTLIALESNIEALMEEVKELVLAFKEEHGGKTEVKIEVYATREEVAKRAREVAEKMKEELEAAGIDATVEVKLVK
B21: uchl1_2_7546 (protein)
chain: KTQFVGALVKMEAYDEETGKTYKSTRTLIGTADAIEKMAEEIYELALNFKDTVGVPVKVKVDVVVASEETKKKAEAALKKMKEKLKKEGIEVEVKVTVVE
B22: uchl1_2_7531 (protein)
chain: KKKTQFVGVLVTVRATRDGRELVARRTFIATESSIDALMAEVERYVRDFVAAAGTPARVAIRAVVSTEETGARVAAALAALAERLAPLAEEIEVTVEVRR
B23: uchl1_2_7548 (protein)
chain: KAEFVGALVTITSTNPETGEVRVARRTLIGLASDIDALMEEIERLVLDFQADTGGATRVRIRIVVSSEEVAERARAAAEEMKARLAAEGIEVEVEIEVVE
B24: uchl1_2_7535 (protein)
chain: KTKFVGVLVTLTATDAETGEVKTSRRTFIGTEDSVEALADEVKDYILDYKKDSGKAVKADIKIYSTDEEVVKKLEALLKEKEPELKAAGIEVNITGEVVK
B25: uchl1_2_7543 (protein)
chain: KPVFVGVLLELEARDEATGRVYRARRTLIGTEDGIEAMAEEVRRLVREFWEATGVPVRARVTIVSTREEVAERLRRALEAAHEELRAEGIDVTLEITVRV
B26: uchl1_2_7527 (protein)
chain: KSKFVGVKVTLTAYNEETGKTYVSTRTLILSESGIENLSKEILDLVERFKQVNGDNIEVDIKAVSTDEEALEKAKKELEKAKKELEAKGVKVNITYELVK
B27: uchl1_2_7525 (protein)
chain: KTVFVGALLTLTSVDEETGEVYRYRRTLIGTASAIEALAREVEELVLNFRDDVGLPVDAEVHLVASDEETLRRAREAFEKMAERLAEEGITVTITSEVAR
B28: uchl1_2_7526 (protein)
chain: KTKFVGVLVTLTSYNEETGKTYVSRRTLILSESGIEKLSEEILELVDRFKQVNGDNIKVKIHVVSTDEEALEKAKEKVEEAKEELEKRGVEVEVEYELVK
B29: uchl1_2_7544 (protein)
chain: KTKFVGVKVTLTSYDEKTGKEYKSTHTLIGTEEAVEAMAKEIAELIRTFYDATGVPVKVDVTIYSSSEEVAEKLEKELKKEVEKLKKEGIDVTLTITKKV
B30: uchl1_2_7520 (protein)
chain: KARFVGVLVDMTSTDPETGKTYRSRRNYIGTESAIPAMMAEVKEDVLNFQKNVGLPVKVDLHIVADTQEALDAAKAEAEKMAAELAKEGATVTISGEVAE
B31: uchl1_2_7539 (protein)
chain: KTKFVGALVEITAKDEKTGKVYRSRRTLIGTESAIEAMAKEIKELVLNFKEETGVPVEVKVTVYAENKETAEKMKKELEKMAKELAKEGIKVEIEVKLVE
B32: uchl1_2_7541 (protein)
chain: KTKFIGVLVTLTSYDAATGRTYRARRTLIGTESGIEAMAAEVAELVRTFHDATGQPVAVDVRIVSSDEAVAEALEAALKAAEAALKAEGVDVTLTITKDV

Chain of UCHL1, P09936 (P09936 whole entry, looked up, the tested form may be a part): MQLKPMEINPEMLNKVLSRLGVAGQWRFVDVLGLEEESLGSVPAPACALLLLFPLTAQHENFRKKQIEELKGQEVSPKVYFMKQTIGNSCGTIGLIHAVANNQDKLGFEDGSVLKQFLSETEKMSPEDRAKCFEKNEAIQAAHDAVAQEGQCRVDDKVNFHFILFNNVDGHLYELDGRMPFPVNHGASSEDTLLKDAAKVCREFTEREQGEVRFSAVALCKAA

This experiment deals with UCHL1, P09936. Kind of experiment: median log2 fold change of GCK-ALFA target abundance (FLAG IP / Myc IP barcode read proportion) (log2 ratio); each designed protein is fused to an ALFA-tag nanobody in HEK293 cells to bring the named protein to FLAG-tagged glucokinase (GCK); Myc marks an untargeted standard; higher = target protein stabilised (more abundant). The conditions noted are these: target protein: 3xFLAG-MCP-GCK-ALFA reporter; HEK293 landing pad (RPLP). An outline of the steps:
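Sequencing of reverse-transcribed, amplified circular RNA barcodes from anti-FLAG and anti-Myc immunoprecipitates provided the readout for an ALFA-nanobody-fused binder library recombined into HEK293 landing-pad cells. Those cells were induced with 2 μg mL^−1 doxycycline, transfected with a plasmid expressing a FLAG-tagged target and a Myc-tagged standard, and lysed after 48 h. Target abundance is the per-binder median log2 ratio of FLAG to Myc barcode read proportions. Only barcodes at a proportion of ≥10^−7 in both replicates and binders with ≥3 barcodes per replicate were kept, with a 10^−6 pseudocount added before the two replicates were pooled.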
As to B1, the “median log2 fold change” value is -0.455. The result for B2 reads -0.0935; that for B3, -0.204; that for B4, -0.1. The same measure for B5: -0.784. With B6, the “median log2 fold change” value is 0.287. The same measure for B7: -0.377. The same measure for B8: -0.159; for B9: -0.457.

For B10, the “median log2 fold change” value was -0.837.

On to B11, for which the “median log2 fold change” value is -0.0947. The result for B12 reads -0.0683. In the case of B13, the “median log2 fold change” value is -0.615. Regarding B14, the “median log2 fold change” value was determined as 0.0138. The same measure for B15: -1.03; for B16: 0.325. The result for B17 reads -0.302; that for B18, -0.378; that for B19, -0.55. The same measure for B20: -0.231; for B21: -1.13. In the case of B22, the “median log2 fold change” value is -0.524. The same measure for B23: -0.489; for B24: -0.112; for B25: 0.327.

Consider B26, for which the “median log2 fold change” value was -0.63. For B27, the “median log2 fold change” value came out at 0.0632. The result for B28 reads -0.696. The result for B29 reads -0.358; that for B30, -1.27. B31: the “median log2 fold change” value was -0.811.

As for B32, the “median log2 fold change” value is -0.304.
